Key:
Details in all cases: concentration: 1 μM, replicates: in singlicate; n = 1
[1] = system: T1, MLK1
T1 construct: gene MAP3K9

[2] = system: MLK2
[3] = system: MLK3
[4] = system: MRCKA
[5] = system: T2, MRCKB
T2 construct: gene CDC42BPB

[6] = system: MST1R
[7] = system: T3, MST1
T3 construct: gene STK4

[8] = system: T4, MST2
T4 construct: gene STK3

[9] = system: T5, MST3
T5 construct: gene STK24

[10] = system: MST4
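Note: KINOMEscan kinase panel screen.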

COc1cc(Nc2nccc(N3CCC(NC(=O)Nc4cccc(C(C)=O)c4)C3)n2)cc(OC)c1OC (stereo not shown) [GSK1379753]
%Inh [1]: 48% | %Inh [2]: 0% | %Inh [3]: 45% | %Inh [4]: 18% | %Inh [5]: 0% | %Inh [6]: 36% | %Inh [7]: 89% | %Inh [8]: 31% | %Inh [9]: 2% | %Inh [10]: 0%

Nc1ncnc2c1nc(-c1ccccc1)n2-c1ccccc1 [SKF-97293]
%Inh [1]: 16% | %Inh [2]: 2% | %Inh [3]: 0% | %Inh [4]: 0% | %Inh [5]: 0% | %Inh [6]: 18% | %Inh [7]: 21% | %Inh [8]: 20% | %Inh [9]: 0% | %Inh [10]: 24%

COc1ccc(Nc2nccc(N3CCC(NC(=O)Nc4cccc(OC)c4)C3)n2)cc1 (stereo not shown) [GSK1379742]
%Inh [1]: 0% | %Inh [2]: 0% | %Inh [3]: 25% | %Inh [4]: 11% | %Inh [5]: 0% | %Inh [6]: 9% | %Inh [7]: 0% | %Inh [8]: 31% | %Inh [9]: 0% | %Inh [10]: 0%

COC(=O)Nc1nc2cc(Oc3ccc(NC(=O)Nc4cc(C(F)(F)F)ccc4F)cn3)ccc2[nH]1.Cl.Cl [GW681170]
%Inh [1]: 12% | %Inh [2]: 0% | %Inh [3]: 10% | %Inh [4]: 16% | %Inh [5]: 0% | %Inh [6]: 17% | %Inh [7]: 0% | %Inh [8]: 0% | %Inh [9]: 0% | %Inh [10]: 0%

Cc1ccc(C(=O)Nc2ccc(Nc3ccnc4cc(-c5nccs5)ccc34)cc2O)cc1.Cl [GW494702]
%Inh [1]: 0% | %Inh [2]: 0% | %Inh [3]: 0% | %Inh [4]: 1% | %Inh [5]: 0% | %Inh [6]: 34% | %Inh [7]: 0% | %Inh [8]: 5% | %Inh [9]: 3% | %Inh [10]: 0%

Nc1n[nH]c2cnc(-c3ccccc3)cc12 [SB-642124]
%Inh [1]: 0% | %Inh [2]: 0% | %Inh [3]: 0% | %Inh [4]: 16% | %Inh [5]: 3% | %Inh [6]: 37% | %Inh [7]: 4% | %Inh [8]: 8% | %Inh [9]: 0% | %Inh [10]: 5%

Cc1ccc(S(=O)(=O)Nc2ccc(Nc3nccc(Nc4cccc5[nH]ncc45)n3)cc2)cc1 [GSK581271]
%Inh [1]: 0% | %Inh [2]: 0% | %Inh [3]: 0% | %Inh [4]: 7% | %Inh [5]: 0% | %Inh [6]: 35% | %Inh [7]: 46% | %Inh [8]: 0% | %Inh [9]: 11% | %Inh [10]: 0%

COc1cc2c(cc1OCCN1CCNCC1)ncc1c3ccc(C#N)cc3[nH]c21
%Inh [1]: 0% | %Inh [2]: 0% | %Inh [3]: 0% | %Inh [4]: 6% | %Inh [5]: 0% | %Inh [6]: 9% | %Inh [7]: 0% | %Inh [8]: 60% | %Inh [9]: 12% | %Inh [10]: 28%

CCn1c(-c2nonc2N)nc2c(C#CC(C)(C)O)nc(OC[C@H](N)c3ccccc3)cc21 [GSK943949]
%Inh [1]: 0% | %Inh [2]: 23% | %Inh [3]: 5% | %Inh [4]: 0% | %Inh [5]: 5% | %Inh [6]: 1% | %Inh [7]: 0% | %Inh [8]: 58% | %Inh [9]: 9% | %Inh [10]: 7%

O=C(O)C(F)(F)F.O=C(O)C(F)(F)F.O=c1[nH]ccc2nc(N[C@@H]3CCCNC3)nc(Nc3ccc(S(=O)(=O)N4CCOCC4)cc3)c12 [GSK2177277]
%Inh [1]: 96.4% | %Inh [2]: 83% | %Inh [3]: 98.4% | %Inh [4]: 35% | %Inh [5]: 80% | %Inh [6]: 57% | %Inh [7]: 99.3% | %Inh [8]: 41% | %Inh [9]: 97.5% | %Inh [10]: 98.9%

Source: publication PMC5540273 (PLoS ONE, 2017)
